# Assay results: PubChem BioAssay (Tox21)
# Results filed as inconclusive are left out. Entries that show only a call come without a potency. The source holds several records for some structures; these can differ, active in one and inactive in another. Activity calls are given as the source filed them. Calls come from the whole dose curve; as a rule, active = well fitted cell-killing curve with a large enough effect in the repeat runs; inconclusive = weak or mixed curves; inactive = flat fitted curve, though single readings scatter.
# Test: qHTS RealTime-Glo MT Cell Viability Assay in HepG2 cells - 16 hour (AID 1224885); note: nearly all actives have a fitted effect of over 50% in size
# Details: RealTime-Glo luminescence; series mostly up to 76.8 µM
# How it was run: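 HepG2 cells were seeded at 600 cells/well together with NanoLuc luciferase and a cell-permeant prosubstrate, preincubated 5 h at 37 C/5% CO2, then pin-dosed with compounds in DMSO. Nonlytic luminescence from viable cells was read at each time point.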
# Potency is the fitted concentration of half-maximal effect.
row,Compound,Potency
1,Cn1cc(C(=O)[C@@H]2CCc3nc[nH]c3C2)c2ccccc21,inactive
2,Cc1cc(C2CCCCC2)n(O)c(=O)c1,inactive
3,Cc1[nH]nc2c1N=C(c1ccccc1Cl)c1cc([N+](=O)[O-])ccc1N2,inactive
4,CC1=C(C(=O)OC(C)C)C(c2cccc([N+](=O)[O-])c2)C(C(=O)OC2CN(C(c3ccccc3)c3ccccc3)C2)=C(N)N1 (stereo not given),21.3 µM (active)
5,CCCCc1oc2ccc(NS(C)(=O)=O)cc2c1C(=O)c1ccc(OCCCN(CCCC)CCCC)cc1,19 µM (active)
6,OCCCCCCCCCCCCBr,inactive
7,Cc1ccc(-n2nc(C(C)(C)C)cc2NC(=O)Nc2ccc(OCCN3CCOCC3)c3ccccc23)cc1,inactive
8,C/C(=C(/OCCOc1ccc(Cl)cc1)c1ccc(Cl)cc1Cl)n1ccnc1,inactive
9,NNc1nc(-c2ccc(N)cc2)cs1,inactive
10,Nc1nc2ccccc2n1Cc1ccc(F)cc1,inactive
11,OCCN(CCO)c1nc(N2CCCCC2)c2nc(N(CCO)CCO)nc(N3CCCCC3)c2n1,inactive
12,CCCCCCCCn1sc(Cl)c(Cl)c1=O,4.9 µM (active)
13,Clc1ccccc1C(c1ccccc1)(c1ccccc1)n1ccnc1,24.5 µM (active) and inactive
14,[Cl][Au]([Cl])[Cl],15.5 µM (active)
15,Oc1c(Cl)cc(Cl)c2cccnc12,inactive
16,O=C(NOCC1CC1)c1ccc(F)c(F)c1Nc1ccc(I)cc1Cl,inactive
17,O=C(N/N=C/c1ccccc1O)c1ccncc1,inactive
18,ON=C1CCCC1,inactive
19,Nc1ccccc1O,inactive
20,[O-][n+]1ccccc1SSc1cccc[n+]1[O-],0.233 µM (active)
